Laboratory results as given in the supplement of paper PMC10849652.
Of roughly 8,800 targets only a part is listed; those with a hit were picked by preference. About 0.5% of all pairs of compound and target were hits.

Experiments:
Assay in all cases: log2 fold change, soluble protein after heating vs DMSO (PISA); higher = thermal stabilisation; K562 lysate, 10 uM; active = over 0.2 and 3.5 SD of the protein, either way, in both replicates (recomputed)
erlotinib = compound: C#Cc1cccc(Nc2ncnc3cc(OCCOC)c(OCCOC)cc23)c1 [erlotinib]
How it was run: (§1)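 Following dounce homogenisation of K562 pellets in PBS pH 7.4 with 1 mM MgCl2, crude extract at 1 mg/mL protein was incubated for 30 min with 10 μM compound. Aliquots were then heated for 3 min over 48°C-58°C and pooled, NP-40 was added to 0.5% at 4°C, and soluble protein was recovered as the supernatant at 21,000xg for 90 min. Channel-sum-equalised TMTpro 16plex LC-MS/MS quantified this protein. Each value, from duplicates, is a log-two fold change in thermal stability relative to solvent controls.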

[1] = compound: C/C(=N\NC(=O)C1=CC(=CC=C1)S(=O)(=O)N2CCOCC2)/C3=C(C=CC(=C3)Cl)O
How it was run: as §1

[2] = compound: C1=CC(=CC=C1C2=NC3=C(N2)C=C(C=C3)C(=O)N)OC4=CC=C(C=C4)Cl
How it was run: as §1

[3] = compound: C1=CC2=C(C=CC(=C2)/C=C\3/C(=O)NC(=NCC4=CC=CS4)S3)N=C1
How it was run: as §1

[4] = compound: C1=CC2=NC=CN=C2C=C1/C=C/3\C(=O)NC(=O)S3
How it was run: as §1

[5] = compound: C1=CC=C(C=C1)C2=NC(=C(N2)C3=CC=NC=C3)C4=CC(=C(C=C4)Cl)O
How it was run: as §1

[6] = compound: C1=CC=C2C(=C1)C3=NNC4=CC=CC(=C43)C2=O
How it was run: as §1

[7] = compound: C1CCN(C1)C(=O)NC2=CC=CC(=C2)NC3=NC=C(C(=N3)NCCC4=CN=CN4)Br
How it was run: as §1

[8] = compound: C1CN(CCC1(CC2=CC=C(C=C2)Cl)N)C3=NC=NC4=C3C=CN4
How it was run: as §1

IRAK-1-4 Inhibitor I = compound: C1COCCN1CCN2C3=CC=CC=C3N=C2NC(=O)C4=CC(=CC=C4)[N+](=O)[O-] [IRAK-1-4 Inhibitor I]
How it was run: as §1

Measured: log2 fold change

EEF1A1, A0A087WVQ9
inactive: erlotinib 0.029 | [1] -0.049 | [2] 0.054 | [3] -0.069 | [4] -0.016 | [5] -0.035 | [6] -0.072 | [7] -0.019 | [8] -0.001 | IRAK-1-4 Inhibitor I 0.03

ERCC4 (UniProt Q92889)
Sequence of UniProt Q92889 (Q92889 whole entry, looked up): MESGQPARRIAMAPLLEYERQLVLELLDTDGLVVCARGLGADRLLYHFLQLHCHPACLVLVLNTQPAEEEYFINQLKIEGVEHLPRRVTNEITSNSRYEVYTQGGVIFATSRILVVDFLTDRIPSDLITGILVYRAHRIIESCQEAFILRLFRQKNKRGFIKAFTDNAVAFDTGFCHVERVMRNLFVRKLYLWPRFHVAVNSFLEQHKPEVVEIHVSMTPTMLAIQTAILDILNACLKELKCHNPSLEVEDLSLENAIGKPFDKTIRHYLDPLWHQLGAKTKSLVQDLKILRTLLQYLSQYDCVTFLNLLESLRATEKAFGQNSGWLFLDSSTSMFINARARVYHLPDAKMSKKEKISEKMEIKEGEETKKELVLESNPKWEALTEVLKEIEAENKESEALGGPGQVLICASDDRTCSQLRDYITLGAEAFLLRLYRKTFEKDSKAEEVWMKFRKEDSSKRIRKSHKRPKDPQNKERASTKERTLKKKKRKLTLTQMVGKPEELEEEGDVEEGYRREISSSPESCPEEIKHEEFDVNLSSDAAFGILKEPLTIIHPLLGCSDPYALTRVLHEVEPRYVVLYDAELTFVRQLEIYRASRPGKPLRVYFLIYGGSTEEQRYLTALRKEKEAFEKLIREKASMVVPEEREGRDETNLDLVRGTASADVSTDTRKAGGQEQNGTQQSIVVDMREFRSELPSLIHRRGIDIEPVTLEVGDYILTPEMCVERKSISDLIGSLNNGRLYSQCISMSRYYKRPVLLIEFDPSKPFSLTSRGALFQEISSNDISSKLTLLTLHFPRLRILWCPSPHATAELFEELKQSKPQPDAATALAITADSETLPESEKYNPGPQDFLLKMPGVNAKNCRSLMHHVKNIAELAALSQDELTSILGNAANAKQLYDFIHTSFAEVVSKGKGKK
inactive: erlotinib -0.008 | [1] -0.04 | [2] 0.033 | [3] 0.015 | [4] -0.021 | [5] -0.003 | [6] -0.096 | [7] -0.006 | [8] 0.051 | IRAK-1-4 Inhibitor I 0.029

FAM98A (UniProt Q8NCA5)
inactive: erlotinib -0.004 | [1] -0.026 | [2] 0.028 | [3] -0.048 | [4] -0.02 | [5] 0.01 | [6] 0.014 | [7] -0.05 | [8] -0.017 | IRAK-1-4 Inhibitor I -0.04

FBXO22 (UniProt Q8NEZ5)
inactive: erlotinib 0.042 | [1] -0.022 | [2] 0.048 | [3] 0.016 | [4] 0.02 | [5] -0.002 | [6] -0.01 | [7] 0.029 | [8] 0.049 | IRAK-1-4 Inhibitor I 0.007

EIF1 (UniProt P41567)
Sequence of UniProt P41567 (P41567 whole entry, looked up): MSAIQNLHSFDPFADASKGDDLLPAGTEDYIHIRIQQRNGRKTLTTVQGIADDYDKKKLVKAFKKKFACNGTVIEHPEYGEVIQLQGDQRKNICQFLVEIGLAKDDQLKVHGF
inactive: erlotinib -0.006 | [1] -0.022 | [2] 0.063 | [3] -0.031 | [4] -0.004 | [5] 0.044 | [6] 0.011 | [7] -0.027 | [8] -0.023 | IRAK-1-4 Inhibitor I 0.02

DTWD1 (UniProt Q8N5C7)
Sequence of UniProt Q8N5C7 (Q8N5C7 whole entry, looked up): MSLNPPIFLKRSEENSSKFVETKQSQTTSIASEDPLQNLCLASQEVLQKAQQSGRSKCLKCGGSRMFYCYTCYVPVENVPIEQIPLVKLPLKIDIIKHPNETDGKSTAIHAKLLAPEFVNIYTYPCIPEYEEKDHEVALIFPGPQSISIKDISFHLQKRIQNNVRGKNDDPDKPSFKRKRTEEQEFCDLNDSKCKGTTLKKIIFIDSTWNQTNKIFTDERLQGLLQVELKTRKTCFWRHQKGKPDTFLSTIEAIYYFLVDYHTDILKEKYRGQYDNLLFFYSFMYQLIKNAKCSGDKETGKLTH
inactive: erlotinib 0.01 | [1] 0.082 | [2] -0.039 | [3] -0.004 | [4] -0.048 | [5] -0.025 | [6] 0.039 | [7] 0.01 | [8] 0.047 | IRAK-1-4 Inhibitor I -0.01

FHOD1 (UniProt Q9Y613)
inactive: erlotinib 0.005 | [1] 0.021 | [2] 0 | [3] 0.048 | [4] -0.02 | [5] -0.011 | [6] -0.016 | [7] -0.011 | [8] -0.009 | IRAK-1-4 Inhibitor I -0.008

G6PD isoform 2 (UniProt P11413)
inactive: erlotinib 0.034 | [1] 0.05 | [2] 0.024 | [3] 0.016 | [4] 0.018 | [5] -0.001 | [6] -0.002 | [7] 0.006 | [8] 0.011 | IRAK-1-4 Inhibitor I 0.001

EP400 isoform 5 (UniProt Q96L91)
inactive: erlotinib 0.045 | [1] 0.01 | [2] -0.007 | [3] -0.023 | [4] -0.042 | [5] -0.003 | [6] -0.074 | [7] -0.027 | [8] -0.023 | IRAK-1-4 Inhibitor I -0.005

FREM2 (UniProt Q5SZK8)
inactive: erlotinib 0.015 | [1] -0.095 | [2] -0.109 | [3] -0.065 | [4] 0.047 | [5] 0.008 | [6] -0.051 | [7] -0.02 | [8] -0.021 | IRAK-1-4 Inhibitor I 0.009

GART (UniProt P22102)
inactive: erlotinib -0.007 | [1] 0.022 | [2] -0.025 | [3] -0.013 | [4] 0.016 | [5] 0.015 | [6] -0.011 | [7] -0.001 | [8] -0.003 | IRAK-1-4 Inhibitor I 0.005

EXOC6 (UniProt Q8TAG9)
Sequence of UniProt Q8TAG9 (Q8TAG9 whole entry, looked up): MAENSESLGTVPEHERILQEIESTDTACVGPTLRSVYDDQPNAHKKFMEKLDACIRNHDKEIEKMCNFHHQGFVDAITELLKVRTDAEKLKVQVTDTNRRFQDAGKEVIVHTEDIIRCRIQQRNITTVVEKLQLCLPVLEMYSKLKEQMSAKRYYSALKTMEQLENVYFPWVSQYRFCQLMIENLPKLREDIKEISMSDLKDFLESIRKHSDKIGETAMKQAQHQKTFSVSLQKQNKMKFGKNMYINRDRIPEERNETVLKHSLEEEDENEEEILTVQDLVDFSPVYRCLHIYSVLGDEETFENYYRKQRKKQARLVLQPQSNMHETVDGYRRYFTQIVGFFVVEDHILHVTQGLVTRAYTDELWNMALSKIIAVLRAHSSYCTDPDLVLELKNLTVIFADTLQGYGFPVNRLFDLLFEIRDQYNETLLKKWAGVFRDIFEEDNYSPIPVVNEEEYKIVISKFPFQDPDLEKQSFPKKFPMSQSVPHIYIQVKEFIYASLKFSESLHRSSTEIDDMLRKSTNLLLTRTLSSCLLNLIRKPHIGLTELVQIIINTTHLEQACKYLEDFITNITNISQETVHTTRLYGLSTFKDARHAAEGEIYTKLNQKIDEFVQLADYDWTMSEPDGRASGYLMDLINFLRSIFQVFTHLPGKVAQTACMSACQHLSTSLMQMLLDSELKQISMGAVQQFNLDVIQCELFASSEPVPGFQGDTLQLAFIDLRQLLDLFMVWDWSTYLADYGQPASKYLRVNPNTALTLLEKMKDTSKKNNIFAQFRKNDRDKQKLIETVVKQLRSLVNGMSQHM
inactive: erlotinib 0 | [1] -0.045 | [2] -0.062 | [3] -0.058 | [4] -0.044 | [5] 0.005 | [6] -0.043 | [7] 0.018 | [8] 0.008 | IRAK-1-4 Inhibitor I 0.013

FAM118B (UniProt Q9BPY3)
Sequence of UniProt Q9BPY3 (Q9BPY3 whole entry, looked up): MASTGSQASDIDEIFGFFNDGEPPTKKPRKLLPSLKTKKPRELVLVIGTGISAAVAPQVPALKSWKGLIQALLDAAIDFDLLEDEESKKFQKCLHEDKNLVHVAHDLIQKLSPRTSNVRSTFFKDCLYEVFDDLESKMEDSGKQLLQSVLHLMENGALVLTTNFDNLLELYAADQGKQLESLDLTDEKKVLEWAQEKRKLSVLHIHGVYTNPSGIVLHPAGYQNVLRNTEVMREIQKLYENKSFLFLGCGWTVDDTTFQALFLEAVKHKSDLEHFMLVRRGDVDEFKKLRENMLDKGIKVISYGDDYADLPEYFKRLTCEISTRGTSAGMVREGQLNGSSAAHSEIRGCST
inactive: erlotinib -0.004 | [1] 0.051 | [2] 0.004 | [3] 0.061 | [4] 0.03 | [5] -0.01 | [6] -0.012 | [7] 0.013 | [8] -0.004 | IRAK-1-4 Inhibitor I -0.03

ETHE1 (UniProt O95571)
Sequence of UniProt O95571 (O95571 whole entry, looked up): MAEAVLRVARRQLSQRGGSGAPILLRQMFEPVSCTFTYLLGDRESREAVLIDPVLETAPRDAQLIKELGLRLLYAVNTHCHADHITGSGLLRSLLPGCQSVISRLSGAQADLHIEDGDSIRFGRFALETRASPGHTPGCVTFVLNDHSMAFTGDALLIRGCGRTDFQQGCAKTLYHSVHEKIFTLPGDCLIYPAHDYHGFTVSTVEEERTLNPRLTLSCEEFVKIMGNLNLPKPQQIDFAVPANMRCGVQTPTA
inactive: erlotinib -0.046 | [1] -0.01 | [2] 0.039 | [3] 0.021 | [4] 0.034 | [5] -0.007 | [6] 0.012 | [7] -0.046 | [8] -0.013 | IRAK-1-4 Inhibitor I -0.044

ERAL1 (UniProt O75616)
inactive: erlotinib -0.016 | [1] -0.003 | [2] 0.05 | [3] -0.014 | [4] 0.03 | [5] 0.015 | [6] -0.027 | [7] -0.041 | [8] -0.047 | IRAK-1-4 Inhibitor I -0.042

FIGNL1 (UniProt Q6PIW4)
inactive: erlotinib -0.008 | [1] -0.019 | [2] -0.025 | [3] 0.005 | [4] -0.011 | [5] -0.005 | [6] -0.015 | [7] 0.035 | [8] 0.006 | IRAK-1-4 Inhibitor I 0.008

GGA2 (UniProt Q9UJY4)
inactive: erlotinib -0.014 | [1] 0.042 | [2] 0.064 | [3] 0.016 | [4] 0.019 | [5] 0.014 | [6] -0.054 | [7] 0.074 | [8] 0.034 | IRAK-1-4 Inhibitor I 0.01

EPHX2 (UniProt P34913)
inactive: erlotinib -0.024 | [1] 0.133 | [2] 0.156 | [3] 0.036 | [4] -0.023 | [5] -0.014 | [6] 0.014 | [7] 0.077 | [8] -0.002 | IRAK-1-4 Inhibitor I -0.014

FOXJ3 (UniProt Q9UPW0)
Sequence of UniProt Q9UPW0 (Q9UPW0 whole entry, looked up): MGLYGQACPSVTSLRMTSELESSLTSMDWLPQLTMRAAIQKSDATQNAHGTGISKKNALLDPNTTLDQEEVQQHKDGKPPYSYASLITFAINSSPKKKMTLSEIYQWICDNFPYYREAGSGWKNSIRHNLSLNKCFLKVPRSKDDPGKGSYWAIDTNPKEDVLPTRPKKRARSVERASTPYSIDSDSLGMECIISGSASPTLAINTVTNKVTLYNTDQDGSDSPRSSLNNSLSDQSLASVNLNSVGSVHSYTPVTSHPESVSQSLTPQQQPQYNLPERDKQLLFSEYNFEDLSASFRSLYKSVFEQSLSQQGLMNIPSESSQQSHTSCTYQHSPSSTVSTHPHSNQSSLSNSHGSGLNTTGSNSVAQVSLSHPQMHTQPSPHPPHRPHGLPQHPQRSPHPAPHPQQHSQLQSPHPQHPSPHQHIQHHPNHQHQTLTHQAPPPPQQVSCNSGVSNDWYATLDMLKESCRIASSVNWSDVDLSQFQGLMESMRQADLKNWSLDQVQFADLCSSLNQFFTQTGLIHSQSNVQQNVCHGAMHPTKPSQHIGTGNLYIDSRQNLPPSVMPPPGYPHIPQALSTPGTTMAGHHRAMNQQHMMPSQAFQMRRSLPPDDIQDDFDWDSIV
inactive: erlotinib 0.018 | [1] 0.085 | [2] -0.015 | [3] -0.001 | [4] 0.014 | [5] 0.032 | [6] -0.01 | [7] -0.035 | [8] -0.013 | IRAK-1-4 Inhibitor I -0.025

GAMT (UniProt Q14353)
inactive: erlotinib 0.018 | [1] -0.008 | [2] 0.033 | [3] -0.008 | [4] -0.01 | [5] -0.016 | [6] 0.036 | [7] 0.035 | [8] 0.066 | IRAK-1-4 Inhibitor I -0.001

ERLIN2 (UniProt O94905)
Sequence of UniProt O94905 (O94905 whole entry, looked up): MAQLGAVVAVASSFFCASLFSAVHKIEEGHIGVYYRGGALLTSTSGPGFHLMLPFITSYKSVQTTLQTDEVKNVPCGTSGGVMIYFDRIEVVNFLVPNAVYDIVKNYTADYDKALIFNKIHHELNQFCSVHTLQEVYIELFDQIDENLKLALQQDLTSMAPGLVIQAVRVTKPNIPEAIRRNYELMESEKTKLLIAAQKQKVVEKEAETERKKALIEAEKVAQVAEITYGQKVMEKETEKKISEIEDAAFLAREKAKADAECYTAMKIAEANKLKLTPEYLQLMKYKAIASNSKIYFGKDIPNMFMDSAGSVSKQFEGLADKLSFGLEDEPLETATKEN
inactive: erlotinib -0.028 | [1] 0.051 | [2] -0.1 | [3] -0.002 | [4] -0.047 | [5] -0.019 | [6] -0.031 | [7] -0.039 | [8] 0.006 | IRAK-1-4 Inhibitor I -0.013

FDFT1 (UniProt P37268)
inactive: erlotinib -0.002 | [1] -0.072 | [2] -0.038 | [3] 0.176 | [4] 0.001 | [5] 0.211 | [6] 0.115 | [7] 0.005 | [8] 0.024 | IRAK-1-4 Inhibitor I -0.014

FXR1 (UniProt P51114)
inactive: erlotinib 0.041 | [1] 0.012 | [2] -0.039 | [3] -0.011 | [4] -0.024 | [5] 0.002 | [6] -0.082 | [7] -0.015 | [8] -0.008 | IRAK-1-4 Inhibitor I -0.057

FASTKD5 (UniProt Q7L8L6)
inactive: erlotinib 0.061 | [1] 0.019 | [2] -0.054 | [3] 0.023 | [4] 0.013 | [5] -0.014 | [6] -0.066 | [7] -0.047 | [8] 0.013 | IRAK-1-4 Inhibitor I -0.019

FMNL2 isoform 3 (UniProt Q96PY5)
inactive: erlotinib -0.02 | [2] -0.064 | [5] 0.083 | IRAK-1-4 Inhibitor I -0.092

ETFRF1 (UniProt Q6IPR1)
Sequence of UniProt Q6IPR1 (Q6IPR1 whole entry, looked up): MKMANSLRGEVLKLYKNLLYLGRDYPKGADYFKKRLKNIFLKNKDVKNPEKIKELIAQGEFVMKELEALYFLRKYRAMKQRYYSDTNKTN
inactive: erlotinib -0.032 | [1] -0.008 | [2] -0.048 | [3] 0.083 | [4] -0.064 | [5] -0.038 | [6] -0.063 | IRAK-1-4 Inhibitor I -0.002

EIF2AK3 (UniProt Q9NZJ5)
Sequence of UniProt Q9NZJ5 (Q9NZJ5 whole entry, looked up): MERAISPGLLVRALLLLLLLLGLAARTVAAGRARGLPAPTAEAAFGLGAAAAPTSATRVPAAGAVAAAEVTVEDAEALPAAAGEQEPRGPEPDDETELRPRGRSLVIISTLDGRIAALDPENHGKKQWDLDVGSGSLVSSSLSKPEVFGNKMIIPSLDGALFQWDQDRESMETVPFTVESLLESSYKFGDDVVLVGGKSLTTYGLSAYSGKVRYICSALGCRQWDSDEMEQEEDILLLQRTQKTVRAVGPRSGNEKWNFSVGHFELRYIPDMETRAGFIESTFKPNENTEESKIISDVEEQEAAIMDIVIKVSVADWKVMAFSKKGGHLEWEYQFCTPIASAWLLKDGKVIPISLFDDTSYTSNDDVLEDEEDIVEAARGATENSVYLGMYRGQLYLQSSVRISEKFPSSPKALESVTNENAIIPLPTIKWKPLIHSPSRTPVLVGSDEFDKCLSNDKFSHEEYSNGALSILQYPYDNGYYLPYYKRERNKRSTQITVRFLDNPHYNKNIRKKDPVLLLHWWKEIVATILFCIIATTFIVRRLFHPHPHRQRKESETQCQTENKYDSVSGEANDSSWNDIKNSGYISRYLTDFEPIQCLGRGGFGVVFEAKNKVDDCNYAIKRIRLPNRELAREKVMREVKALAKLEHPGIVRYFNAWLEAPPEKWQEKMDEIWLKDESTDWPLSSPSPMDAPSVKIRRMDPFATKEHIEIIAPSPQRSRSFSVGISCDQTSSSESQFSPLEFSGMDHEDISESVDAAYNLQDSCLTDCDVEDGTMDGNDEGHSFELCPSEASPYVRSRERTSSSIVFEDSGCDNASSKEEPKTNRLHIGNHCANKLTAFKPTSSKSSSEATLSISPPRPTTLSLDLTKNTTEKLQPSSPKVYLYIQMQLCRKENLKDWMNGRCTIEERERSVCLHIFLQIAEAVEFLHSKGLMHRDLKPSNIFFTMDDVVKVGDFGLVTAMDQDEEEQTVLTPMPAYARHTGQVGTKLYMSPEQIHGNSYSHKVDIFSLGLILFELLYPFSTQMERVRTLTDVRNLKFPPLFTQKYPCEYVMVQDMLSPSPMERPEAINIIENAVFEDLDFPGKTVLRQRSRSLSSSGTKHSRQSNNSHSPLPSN
inactive: erlotinib -0.014 | [2] 0.015 | [5] -0.049 | IRAK-1-4 Inhibitor I -0.044

DYRK1A isoform 2 (UniProt Q13627)
inactive: erlotinib -0.064 | [2] -0.476 | [4] 0.247 | [5] 0.069 | IRAK-1-4 Inhibitor I -0.595

FNDC3A (UniProt Q9Y2H6)
inactive: erlotinib 0.198 | [2] 0.024 | [5] -0.112 | IRAK-1-4 Inhibitor I 0.04
